Results published in PubChem BioAssay.
The source made the active and inactive calls.

tested on: not listed separately; assay: blood-stage malaria parasite viability loss – strain 3D7, DAPI fluorescence, 100 nL, primary screen (AID 1184);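 also: parasites grown inside human red blood cells in medium with human serum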; settings: P. falciparum 3D7 growth, 3 d, higher = more signal

Compound	z-score
C#CCCCON=C1[C@H]2CCn3c(=O)n(-c4ccccc4)c(=O)n3[C@H]2[C@H](O)[C@@H]2O[C@H]12	-1.19
CON=Cc1ccc(C(=O)N2[C@H](c3ccc(C)cc3)[C@@H](C)CC[C@H]2C(=O)OC)cc1	-0.141
C=CC1=C[C@H](O)[C@@H]2O[C@@H]2C12OCCCO2	-0.706
COC(=O)CC=C[C@H](C)[C@@H](OCc1cccc(Br)c1)[C@@H](C)[C@H](OC)C1CCCCC1	0.536
CC(C)CCN1CCc2nc(COc3ccccc3)c3c(c2C1)CO[C@@H](C)C3	0.329
COC(=O)[C@@H]1CC[C@H](C)[C@@H](c2ccc(C)cc2)N1C(=O)c1ccc(C=NO[C@H](C)c2cn([C@@H]3COC[C@H]3O)nn2)cc1	-0.214
CO[C@H]1COC(=O)CC=C[C@@H](C)[C@H](OC)COC(=O)CCC[C@@H]1C	0.0095
CCN1C(=O)[C@H]2[C@H]3[C@H](O)[C@H](O)CC(=O)[C@@H]3CC[C@H]2C1=O	1.51

molecular target: Homeobox protein Hox-A13 (Mus musculus) (UniProt Q62424); assay: disruptors of Hoxa13 oligonucleotide interaction – biochemical, fluorescence polarization, labeled oligonucleotide, primary screen (AID 1185); settings: Hoxa13:DNA binding, 15 min, higher = more signal, called active from +8 up or from −8 down
Sequence (Q62424 whole entry, looked up): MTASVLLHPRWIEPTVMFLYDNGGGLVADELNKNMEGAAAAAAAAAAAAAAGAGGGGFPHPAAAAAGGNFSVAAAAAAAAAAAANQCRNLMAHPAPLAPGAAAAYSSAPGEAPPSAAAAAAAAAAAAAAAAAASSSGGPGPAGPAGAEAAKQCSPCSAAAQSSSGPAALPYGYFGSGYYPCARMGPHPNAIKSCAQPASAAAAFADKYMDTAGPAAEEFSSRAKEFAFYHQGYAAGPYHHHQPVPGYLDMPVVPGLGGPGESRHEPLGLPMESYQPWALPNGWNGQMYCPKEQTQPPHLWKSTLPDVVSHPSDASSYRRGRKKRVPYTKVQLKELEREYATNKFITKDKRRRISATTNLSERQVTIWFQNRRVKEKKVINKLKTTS

Compound	z-score
CCOC(=O)[C@H](CC(C)C)NC(=O)CCC1CC(OC(=O)NCc2cccc3ccccc23)CC2(CCCC(COC(=O)NCCC(C)C)O2)O1 (some centres undefined)	-6.1 (inactive)
CCOC(=O)[C@H](CC(C)C)NC(=O)CCC1CC(OC(=O)NCc2ccc3c(c2)OCO3)CC2(CCCC(COC(=O)NCc3cccc(C(F)(F)F)c3)O2)O1 (some centres undefined)	-1.71 (inactive)
CO[C@H]1COC(=O)[C@@H](C)COC(=O)[C@@H](OCc2ccccc2)C=C[C@@H]1C	-0.618 (inactive)
Cc1ccc(S(=O)(=O)N[C@H]2COC(=O)CC=C[C@H](C)[C@@H](NS(=O)(=O)c3ccc(C)cc3)COC(=O)CC=C[C@@H]2C)cc1	-0.449 (inactive)
CCOC(=O)[C@H](Cc1ccccc1)NC(=O)CCC1CC(OC(=O)NCCc2ccc(F)cc2)CC2(CCCC(COC(=O)NCCCN3CCCC3=O)O2)O1 (some centres undefined)	-2.25 (inactive)
CCOC(=O)[C@H](CC(C)C)NC(=O)CCC1CC(OC(=O)NCCc2ccc(F)cc2)CC2(CCCC(COC(=O)NCCc3ccccc3OC)O2)O1 (some centres undefined)	-2.36 (inactive)
C#CCCCON=C1C[C@@H](O)[C@@H](O)[C@@H]2[C@@H]3C(=O)N(c4ccc(F)cc4F)C(=O)[C@@H]3CC[C@@H]12	-3.13 (inactive)
CC(C)CON=C1C[C@@H](O)[C@@H](O)[C@@H]2[C@@H]3C(=O)N(c4cccc(Oc5ccccc5)c4)C(=O)[C@@H]3CC[C@@H]12	-0.0907 (inactive)
COc1ccc(O[C@H]2C=C[C@@H](c3ccccc3)O[C@@H]2COC(=O)CCC(C)=NO[C@@H]2O[C@H](COC(C)=O)[C@@H](OC(C)=O)[C@H](OC(C)=O)[C@H]2OC(C)=O)cc1	-4.34 (inactive)
C[C@H](ON=C1[C@H]2CCn3c(=O)n(-c4ccccc4)c(=O)n3[C@H]2[C@H](O)[C@@H]2O[C@H]12)c1cn([C@H](CO)Cc2ccccc2)nn1	-3.02 (inactive)
COCOc1ccc(Br)cc1C(=O)[C@@H]1O[C@H]1c1cccc(OC)c1	-1.99 (inactive)
CCOC(=O)[C@H](Cc1ccccc1)NC(=O)CCC1CC(OC(=O)NCc2cccc3ccccc23)CC2(CCCC(COC(=O)NCCC(C)C)O2)O1 (some centres undefined)	-5.99 (inactive)
COc1ccc(COC(=O)NN=C2C[C@@H](O)[C@@H](O)[C@@H]3[C@@H]4C(=O)N(c5cccc(Oc6ccccc6)c5)C(=O)[C@@H]4CC[C@@H]23)cc1	-4.69 (inactive)
CCc1cc2c(nc1CC)CCN(CCC(C)=NO[C@H](C)c1cn([C@@H]3COC[C@H]3O)nn1)C2	-1.7 (inactive)
O=C1[C@H]2[C@H]3[C@H](O)[C@H](O)CC(=NOCc4ccccc4)[C@@H]3CC[C@H]2C(=O)N1Cc1ccc2c(c1)OCO2	-3.53 (inactive)
O=C1CCCC(C2=CCCCC2=O)C1 (centres undefined)	-1.63 (inactive)
O=C1[C@H]2[C@H]3[C@H](O)[C@H](O)CC(=NOC[C@@H](O)COCc4ccco4)[C@H]3CC[C@H]2C(=O)N1Cc1ccccc1	-2.38 (inactive)
CCc1cc2c(nc1CC)CCN(CCC(C)=NOC[C@H]1O[C@H](c3ccccc3)C=C[C@@H]1Oc1ccc(OC)cc1)C2	-3.13 (inactive)

Compound	z-score
CCOC(=O)[C@H](Cc1ccccc1)NC(=O)CCC1CC(OC(=O)NCCc2ccc(F)cc2)CC2(CCCC(COC(=O)NCCOC)O2)O1 (some centres undefined)	-6.28 (inactive)
CC(C)[C@@H](OCc1ccccc1)[C@H](C)C=NOC[C@@H](O)COCc1ccco1	-2.74 (inactive)
CON=C[C@@H](NS(=O)(=O)c1ccc(C)cc1)[C@H](C)C=CCC(=O)OC	1.12 (inactive)
COc1ccc(O[C@H]2C=C[C@@H](c3ccccc3)O[C@@H]2CON=C2[C@H]3CCn4c(=O)n(-c5ccccc5)c(=O)n4[C@H]3[C@H](O)[C@@H]3O[C@H]23)cc1	-4.59 (inactive)
CO[C@@H]1COC(=O)[C@@H](C)NC(=O)CC=C[C@@H](C)[C@H](NS(=O)(=O)c2ccc(C)cc2)COC(=O)[C@H](C)NC(=O)CC=C[C@H]1C	-0.348 (inactive)
CO[C@H]1COC(=O)[C@@H](Cc2ccccc2)NC(=O)[C@@H](C)COC(=O)CCC[C@@H]1C	-0.733 (inactive)
COC(=O)[C@H]1[C@@H](O)[C@@]2(O)c3ccccc3O[C@@]2(c2ccccc2)[C@@H]1c1ccccc1	-1.51 (inactive)
CC(C)CON=C1C[C@@H](O)[C@@H](O)[C@@H]2[C@@H]3C(=O)N(Cc4ccc5c(c4)OCO5)C(=O)[C@@H]3CC[C@H]12	-3.41 (inactive)
COC(=O)CC=C[C@@H](C)[C@@H](C=NOC[C@H]1O[C@H](c2ccccc2)C=C[C@@H]1Oc1ccc(OC)cc1)NS(=O)(=O)c1ccc(C)cc1	-2.52 (inactive)
C[C@@H](ON=C1[C@H]2CCn3c(=O)n(-c4ccccc4)c(=O)n3[C@H]2[C@H](O)[C@@H]2O[C@H]12)c1cn([C@@H]2COC[C@H]2O)nn1	-2.77 (inactive)
C#CCCCON=C1[C@H]2CCn3c(=O)n(-c4ccccc4)c(=O)n3[C@H]2[C@H](O)[C@@H]2O[C@H]12	0.241 (inactive)
CON=Cc1ccc(C(=O)N2[C@H](c3ccc(C)cc3)[C@@H](C)CC[C@H]2C(=O)OC)cc1	-3.49 (inactive)
C=CC1=C[C@H](O)[C@@H]2O[C@@H]2C12OCCCO2	-1.87 (inactive)
COC(=O)CC=C[C@H](C)[C@@H](OCc1cccc(Br)c1)[C@@H](C)[C@H](OC)C1CCCCC1	0.0373 (inactive)
CC(C)CCN1CCc2nc(COc3ccccc3)c3c(c2C1)CO[C@@H](C)C3	-5.02 (inactive)
COC(=O)[C@@H]1CC[C@H](C)[C@@H](c2ccc(C)cc2)N1C(=O)c1ccc(C=NO[C@H](C)c2cn([C@@H]3COC[C@H]3O)nn2)cc1	-6.19 (inactive)
CO[C@H]1COC(=O)CC=C[C@@H](C)[C@H](OC)COC(=O)CCC[C@@H]1C	-0.51 (inactive)
CCN1C(=O)[C@H]2[C@H]3[C@H](O)[C@H](O)CC(=O)[C@@H]3CC[C@H]2C1=O	0.202 (inactive)
